Assay outcomes (PubChem)
bovine MsrA act: activators of bovine methionine sulfoxide reductase A | purified bovine MsrA, absorbance read-out | activation, % at 10.6 µM | 0.3% of 360,000 active; in the data active = activation above about 7.5%
MsrA inhibitor: inhibitors of bovine MsrA; inhibition, % at 15.5 µM; 0.75% of 360,000 active; purified bovine MsrA, absorbance read-out; in the data active = inhibition above about 4.5%
NadD inh: inhibitors of Staphylococcus aureus NadD; inhibition, % at 20 µM; purified NadD enzyme, colorimetric absorbance read-out; 0.78% of 360,000 active; AID 602399; in the data active = inhibition above about 26%
rCAG RNA binder: molecules binding r(CAG) RNA repeats; r(CAG) RNA repeat, TO-PRO-1 dye displacement fluorescence; AID 651821; 1.3% of 370,000 active; inhibition, % at 3 µM;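 active = inhibition above the plate cutoff, the mean of all test compounds on that plate plus 3 SD, cut at about 35% in these data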;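 also: higher means more dye released from RNA so lower well fluorescence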
rCAG binder conf: r(CAG) RNA repeat binding, confirmation; 70% of 4,300 active; TO-PRO-1 dye displacement fluorescence; inhibition, % at 3 µM; shares compounds with rCAG RNA binder;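 active = inhibition above a per-plate cutoff, the mean inhibition of sample wells plus 3 SD, cut at about 35% in these data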;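 also: loss of TO-PRO-1 fluorescence as compound displaces dye from 1x1 AA loop RNA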
dCAG dye counter: counter-screen for rCAG RNA binders: DNA CAG dye complex inhibitors | shares compounds with rCAG RNA binder | d(CAG) DNA oligo TO-PRO-1 dye displacement, fluorescence | inhibition, % at 3 µM | 94% of 4,300 active;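 active = inhibition above its plate's cutoff, the mean test-well inhibition plus 3 SD, cut at about 4.8% in these data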;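 also: hits displace the dye from DNA and so lower well fluorescence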
dCAG dye DR: counter-screen for rCAG binders: inhibitors of DNA CAG TO-PRO-1 complex; shares compounds with rCAG RNA binder; DNA CAG/GTC duplex TO-PRO-1 dye displacement fluorescence; IC50, µM; 20% of 250 active; AID 686960; in the data active = IC50 below about 10 µM
Large screens that a line does not name were inactive (follow-up assays come after a bar, where shown). Only some compounds are listed: those with a hit (about 2.7% of all), similar ones and a draw of the others.

COc1cc(NS(=O)(=O)c2ccc(NC(=O)COc3ccccc3C)cc2)nc(OC)n1	rCAG RNA binder 44.9 | rCAG binder conf inactive | dCAG dye counter 12.8
Cc1cc(C)c(S(=O)(=O)N2CCN(C3CC(=O)N(c4ccccc4Cl)C3=O)CC2)c(C)c1 (stereo unspecified)	none
CCCCOc1ccc(Nc2cc(Cl)ccc2C(=O)O)cn1	rCAG RNA binder 70.4 | rCAG binder conf 63.7 | dCAG dye counter 15.9
COc1cc(NS(=O)(=O)c2ccc(NC(=S)NC(=O)COc3ccccc3OC)cc2)nc(OC)n1	rCAG RNA binder 43.9 | rCAG binder conf 58.7 | dCAG dye counter 23.7
N#C/C(=N\Nc1cccc(C(F)(F)F)c1)C(=O)c1ccsc1	rCAG RNA binder 75.8 | rCAG binder conf 56.0 | dCAG dye counter 18.3
O=C(NNc1ccc(C(F)(F)F)cc1[N+](=O)[O-])c1ccc(NS(=O)(=O)c2ccc(F)cc2)cc1	rCAG RNA binder 71.0 | rCAG binder conf 60.9 | dCAG dye counter 22.1
Cc1cccc(NC(=O)NN(C(=O)c2ccccc2Cl)C(C)(C)C)c1	none (no result: bovine MsrA act, MsrA inhibitor, NadD inh)
O=C(COC(=O)c1ccc(NS(=O)(=O)c2cccs2)cc1O)Nc1nc2ccccc2s1	rCAG RNA binder 73.2 | rCAG binder conf 63.6 | dCAG dye counter 29.1
CCc1ccc2[nH]c3nc(N/N=C/c4ccc(O)cc4O)nnc3c2c1	NadD inh 39.3, rCAG RNA binder 56.8 | rCAG binder conf 34.6 | dCAG dye counter 22.3
O=C(CCl)N1CCCC1c1ccc2c(c1)OCCO2 (stereo unspecified)	none
CC1(C(=O)NS(=O)(=O)c2ccc(Cl)s2)CCN1C(=O)C1(c2ccc(Cl)cc2)CC1 (stereo unspecified)	rCAG RNA binder 54 | rCAG binder conf 49 | dCAG dye counter 14
COc1ccc(/C=N/Nc2cc(C)nc3ccccc23)cc1	none
CCCn1c(O)c(N=NC(=O)CNC(=O)c2cccnc2)c2ccccc21	none
CSCC[C@H](NC(=O)c1cc2c([nH]c3ccccc32)c(-c2ccccc2)n1)C(=O)O	rCAG RNA binder 54.5 | rCAG binder conf 49.6 | dCAG dye counter 14.1
N=C1/C(=C\c2ccc(SCc3ccco3)o2)C(=O)N=C2SC=NN12	rCAG RNA binder 41.1 | rCAG binder conf inactive | dCAG dye counter 8.4
Cc1cc(OCC(=O)Nc2sc3c(c2C#N)CC(C)(C)NC3(C)C)c(C(C)C)cc1Cl	none
Cc1ccc2c(c1C)NC(C(=O)O)C1CC=CC21 (stereo unspecified)	none (no result: MsrA inhibitor, rCAG RNA binder)
CSC[C@H]1CN(c2ccc(Br)cc2)C(=O)[C@@H]1CC(=O)Nc1ccc(Br)cc1	none
Cn1ccc2c(N3CCCCC3)cc3c(c21)C1CCC3O1 (stereo unspecified)	none
CC1(C(=O)NS(=O)(=O)c2ccc(Cl)s2)CCN1C(=O)C1(c2ccccc2)CCCC1 (stereo unspecified)	rCAG RNA binder 49 | rCAG binder conf 51 | dCAG dye counter 16
Cc1ccc(C(=O)N/C(=C/c2cn(-c3ccccc3)nc2-c2ccccc2)C(=O)O)cc1	rCAG RNA binder 52.2 | rCAG binder conf 44.9 | dCAG dye counter 12.2
CN(C)/C=C/C(=O)c1ccc([N+](=O)[O-])c(CS(=O)(=O)c2ccccc2)c1	rCAG RNA binder 35 | rCAG binder conf inactive | dCAG dye counter inactive
N#Cc1cnn(-c2cc(Cl)ccc2Cl)c1N	none
Cn1c(=O)c2c(-c3ccccc3)n(-c3ccc(N)cc3)cc2n(C)c1=O	none
COc1cc(NS(=O)(=O)c2ccc(NC(=S)NC(=O)c3ccc(F)c(F)c3)cc2)nc(OC)n1	rCAG RNA binder 49.3 | rCAG binder conf 53.9 | dCAG dye counter 11.9 | dCAG dye DR inactive
CCN(Cc1ccccc1)C(=O)C1C2C=CC3(CN(Cc4ccccc4)C(=O)C13)O2 (stereo unspecified)	none (no result: bovine MsrA act, MsrA inhibitor, NadD inh)
Fc1ccc(NCc2nnc(SCc3nnc(-c4ccccc4)o3)n2CC2CCCO2)cc1 (stereo unspecified)	none
O=C1N/C(=N\N=C\c2cccs2)SC1Cc1cccc(Cl)c1Cl (stereo unspecified)	none
CCOC(=O)c1c(NC(=O)CSc2ccccc2C(=O)O)sc(C)c1C	rCAG RNA binder 39.6 | rCAG binder conf 40.9 | dCAG dye counter 13.4
CC(C)(C)c1ccc(C(=O)NCCC(=O)Nc2ccc(S(=O)(=O)Nc3nccs3)cc2)cc1	rCAG RNA binder 57.2 | rCAG binder conf 54.2 | dCAG dye counter 20.0
COc1ccccc1/C=C/C=N/NC(=O)CCn1nnc2ccccc21	none
O=C(Cc1csc(NC(=O)Nc2cccc(Cl)c2)n1)NCc1ccccn1	rCAG RNA binder 39 | rCAG binder conf inactive | dCAG dye counter 14
